Several values for one entry are separate records, joined by “and”; a condition that tells them apart may be missing. Identical values can stand only once. The whole screen tested about 6,400 compounds, of which about 610 (9.5%) were called active. No stated cut-off is given here; in the data, active means activity change below about -70%; inconclusive means no clear call, values can overlap the other calls; inactive means above that. This excerpt belongs to a sample that is enriched for actives. More than one record can exist for a structure, and the calls need not agree.

The nature of the experiment: Toxoplasma gondii ME49Luc growth in HeLa cells, luciferase, no IFN-y, primary screen (AID 1259421). The settings on record: T. gondii ME49Luc in HeLa, 72 h, stronger effect = lower value, concentration not given here.
`Cc1cc(/C(=C\Nc2ccc(Cl)cc2)C(=O)Nc2ccc(Cl)cc2)on1`: the activity change, negative = inhibition is 18.7% (inactive). The figure for `Cc1c(-c2ccc(O)cc2)n(Cc2ccc(OCCN3CCCCCC3)cc2)c2ccc(O)cc12` is -80.5% (active); for `O=C(O)c1cc(=O)c2c3nc4ccccc4oc-3cc(=O)c2[nH]1` it is 1.96% (inactive); for `CC(C)O.CC(C)O.CC(C)O.[In]` it is 12.3% (inactive). For `CC(=O)OC1CCC2C3CCc4cc(O)ccc4C3CCC12C` (stereo not given) the value was 1.9% (inactive); for `CCCc1ncc(C(=O)O)s1`, 6.47% (inactive); for `COc1cc(O)c2c(=O)c(OC)c(-c3ccc(OC)c(OC)c3)oc2c1`, 3.09% (inactive). For `C[C@@]12CCC3[C@@](CC[C@@H]4[C@](C)(C(=O)O)CCC[C@@]34C)(CC1=O)C2` (stereo not given in full) the value was 7.66% (inactive); for `CC(C)(C)/[N+]([O-])=C/c1ccc(S(=O)(=O)O)cc1S(=O)(=O)O`, 8.6% (inactive). Turning to `CS/C(N)=C(C#N)/C(C#N)=C(\N)SC`, the activity change, negative = inhibition is 1.99% (inactive) and 0.209% (inactive).

Take `Cn1c(C#N)ccc1-c1ccc2c(c1)C(C)(C)OC(=S)N2`: the activity change, negative = inhibition was -80.3% (active). For `CC1(C)C2CC[C@]3(C)C(C(=O)C=C4[C@H]5C[C@@](C)(C(=O)O)CC[C@]5(C)CC[C@]43C)[C@@]2(C)CC[C@@H]1O` (stereo not given in full) the value was 1.01% (inactive); for `C#C[C@]1(O)CCC2C3CCC4=CC(=O)CCC4C3C(=C)CC21CC` (stereo not given in full), 16.2% (inactive). Consider `CSCC[C@H](NC(=O)[C@@H](N)Cc1c[nH]c2ccccc12)C(=O)N[C@@H](CC(=O)O)C(=O)N[C@@H](Cc1ccccc1)C(N)=O`, for which the activity change, negative = inhibition was 17% (inactive).

Take `O=C1NCc2c1c1c3ccccc3[nH]c1c1[nH]c3ccccc3c21`: the activity change, negative = inhibition is 2.85% (inactive). For `CC(C)C(=O)OC[C@H]1O[C@@H](n2ccc(N)nc2=O)[C@](C)(F)[C@@H]1OC(=O)C(C)C` the value was 23.1% (inactive); for `Nc1nccc2c1ncn2[C@@H]1O[C@H](CO)C(O)C1O` (stereo not given in full), -4.71% (inactive). In the case of `COc1ccccc1S(=O)(=O)Nc1ccc2c(c1)CN(C)C(=O)N2`, the activity change, negative = inhibition is 28.4% (inactive). The figure for `COc1ccc(CN(CCN(C)C)c2ccccn2)cc1` is 18% (inactive) and 6.75% (inactive); for `C#Cc1cccc(Nc2ncnc3cc(OC)c(OCCCCCCC(=O)NO)cc23)c1` it is -82.6% (active). The figure for `C[C@H]1OC(O)[C@H](O)[C@H](O)[C@H]1O` (stereo not given in full) is -0.633% (inactive); for `CC(=O)NCCc1c(Cc2ccccc2)[nH]c2ccccc12` it is -2.39% (inactive); for `COC(=O)C1CC2=CC(=O)CCC2(C)C23OC2CC2(C)C(CCC24CCC(=O)O4)C13` (stereo not given) it is 3.98% (inactive). For `Cc1nc(Nc2ncc(C(=O)Nc3c(C)cccc3Cl)s2)cc(N2CCN(CCO)CC2)n1` the value was -75.5% (active) and -82.6% (active); for `O=C(O)C(=O)O.O=C(O)C(=O)O.O=C(O)C(=O)O.[Bi].[Bi]`, 12.7% (inactive); for `CC(=O)N1CCN(C)CC1`, 1.18% (inactive) and 9.84% (inactive).

Turning to `CNC(=O)CN(CCN(CCN(CC(=O)O)CC(=O)NC)CC(=O)O)CC(=O)O.[Gd]`, the activity change, negative = inhibition is 9.1% (inactive). For `Cc1nc2c(-c3cnc(N)nc3)nc(N3CCOCC3)nc2n1C(C)C` the value was -14% (inactive). For `COC(=O)C1=C(C)NC(C)=C(C(=O)OCCN(C)Cc2ccccc2)C1c1cccc([N+](=O)[O-])c1` (stereo not given) the value was 31.7% (inactive) and 1.2% (inactive); for `O=C(OC1C[C@H]2CC[C@@H](C1)[N+]21CCCC1)C(O)(c1ccccc1)c1ccccc1` (stereo not given in full), 13% (inactive); for `CCCCCCCCCCCCC/C=C/[C@@H](O)[C@H](CO)NC(C)=O`, 16.6% (inactive). The figure for `OCC1OC(n2cnc3c(NC4CCCC4)nc(Cl)nc32)C(O)C1O` (stereo not given) is -5.92% (inactive); for `NC(CC(F)C(=O)O)C(=O)O` (stereo not given) it is 4.86% (inactive); for `CC(=O)O[C@@H]1CC[C@@]2(C)C(C[C@@H](OC(C)=O)[C@@]3(C)C4=CC(=O)O[C@@H](c5ccoc5)[C@]4(C)CCC23)C1(C)C` (stereo not given in full) it is 12.5% (inactive). Regarding `CNC(=O)c1cc(Oc2ccc(NC(=O)Nc3ccc(Cl)c(C(F)(F)F)c3)cc2)ccn1`, the activity change, negative = inhibition was -70.5% (active) and -84.5% (active). For `O=C1Nc2ccc(Br)cc2/C1=C/c1cc2c([nH]1)CCCC2` the value was 13.6% (inactive); for `CCCN(CCC)CC1CCCCN1CCNC(=O)N1c2ccccc2C(=O)Nc2cccnc21` (stereo not given), 3.45% (inactive); for `COc1ccc2c(OCc3nnc4ccc(-c5ccccc5)nn34)ccnc2c1`, 4.78% (inactive).

Take `CC(=O)O[C@H]1C[C@@H](OC(C)=O)C(C)(C)C2C[C@@H](OC(C)=O)[C@]3(C)C(CC[C@@]4(C)[C@H](c5ccoc5)OC(=O)[C@H]5O[C@]543)[C@]21C` (stereo not given in full): the activity change, negative = inhibition was 0.452% (inactive). The figure for `CC1(C)C(=O)C=C[C@@]2(C)C1C=C[C@]1(C)C2CC[C@@]2(C)[C@H](c3ccoc3)OC(=O)[C@H]3O[C@]321` (stereo not given in full) is -89.3% (active). For `C[C@H](Oc1ccc(S(C)(=O)=O)cc1C(=O)N1CCN(c2ncc(C(F)(F)F)cc2F)CC1)C(F)(F)F` the value was -27.8% (inactive). On to `NC1=N[C@H]2[C@H](CS[C@H]2CCCCC(=O)O)N1`, for which the activity change, negative = inhibition is 20.2% (inactive). Consider `CC(O)COC[C@H]1O[C@@H]2O[C@H]3[C@H](O)[C@@H](O)[C@@H](O[C@H]4[C@H](O)[C@@H](O)[C@@H](O[C@H]5[C@H](O)[C@@H](O)[C@@H](O[C@H]6[C@H](O)[C@@H](O)[C@@H](O[C@H]7[C@H](O)[C@@H](O)[C@@H](O[C@H]8[C@H](O)[C@@H](O)[C@@H](O[C@H]1[C@H](O)[C@H]2O)O[C@@H]8COCC(C)O)O[C@@H]7COCC(C)O)O[C@@H]6COCC(C)O)O[C@@H]5COCC(C)O)O[C@@H]4COCC(C)O)O[C@@H]3COCC(C)O` (stereo not given in full), for which the activity change, negative = inhibition was 10.2% (inactive). For the compound `CNc1cc(OC)c(C(=O)NC2CCN(Cc3ccccc3)C2C)cc1Cl` (stereo not given), the activity change, negative = inhibition was 3.06% (inactive). In the case of `CCOC(=O)[C@H](C)C[C@@H](Cc1ccc(-c2ccccc2)cc1)NC(=O)CCC(=O)O`, the activity change, negative = inhibition was 5.47% (inactive). The figure for `CN1CCc2cc3c(cc2C(=O)Cc2ccc4c(c2C1)OCO4)OCO3` is 7.67% (inactive); for `CCC[C@@]1(CCc2ccccc2)CC(=O)C([C@H](CC)c2cccc(NS(=O)(=O)c3ccc(C(F)(F)F)cn3)c2)C(=O)O1` (stereo not given in full) it is 10.4% (inactive); for `CCOc1ccc2nc(SCCN3CCOCC3)[nH]c2c1` it is 17.7% (inactive). For `CC(=O)O[C@H]1CC[C@@]2(C)C(C[C@@H](OC(C)=O)[C@@]3(C)C4=CC(=O)O[C@@H](c5ccoc5)[C@]4(C)CCC23)C1(C)C` (stereo not given in full), the activity change, negative = inhibition is 15% (inactive). As to `Cc1ccc2c(=O)c3ccccc3n(CCCN)c2c1C`, the activity change, negative = inhibition is -91.1% (active) and -77% (active). As to `Cc1ccc(NC2=CC(=O)c3sc(C)nc3C2=O)cc1`, the activity change, negative = inhibition is -74.1% (active). On to `CN(C)c1cc(NC(=O)CNC(C)(C)C)c(O)c2c1C[C@H]1C[C@H]3[C@H](N(C)C)C(=O)C(C(N)=O)C(=O)[C@@]3(O)C(=O)C1C2=O` (stereo not given in full), for which the activity change, negative = inhibition is 5.81% (inactive). For `Cn1c(=O)cc(N2CCCC(N)C2)n(Cc2cc(F)ccc2C#N)c1=O` (stereo not given) the value was 0.449% (inactive); for `O=C(O)CC/C=C/CC1COC(c2ccccc2Cl)OC1c1ccccc1O` (stereo not given), 11.4% (inactive); for `O=Nc1c(-c2c(O)[nH]c3ccccc23)[nH]c2ccccc12`, -74.5% (active). The figure for `FC(F)(F)c1ccc(/C=C/c2nc(COc3ccc(CCCCn4ccnn4)cc3)co2)cc1` is -18% (inactive); for `CCN(CC)S(=O)(=O)c1ccc(C(=O)O)cc1` it is -0.641% (inactive) and 12.4% (inactive). The figure for `CCc1cc(C(C)=O)c(O)cc1OCCCCCC(C)(C)c1nn[nH]n1` is 50.8% (inactive) and 31.2% (inactive). For the compound `Cn1cnc(-c2cc3nccc(Oc4ccc(NC(=S)NC(=O)Cc5ccccc5)cc4F)c3s2)c1`, the activity change, negative = inhibition was 28.8% (inactive).

On to `CNc1cc(OC)c(C(=O)N[C@@H]2CCN(Cc3ccccc3)[C@H]2C)cc1Cl`, for which the activity change, negative = inhibition was 15.3% (inactive). For `C=C[C@@H]1C[C@]1(NC(=O)[C@@H]1C[C@@H](Oc2ncc(OC)c3ccc(Cl)cc23)CN1C(=O)[C@@H](NC(=O)OC(C)(C)C)C(C)(C)C)C(=O)NS(=O)(=O)C1CC1` the value was -73.7% (active); for `C[C@H]1O[C@H](O[C@H]2[C@H](O)[C@@H](O)[C@@H](O[C@H]3[C@H](O)[C@@H](O)[C@H](O)O[C@@H]3CO)O[C@@H]2CO)[C@H](O)[C@@H](O)[C@@H]1N[C@H]1C=C(CO)[C@@H](O)[C@H](O)[C@H]1O`, 8.26% (inactive); for `O=C(O)/C=C/c1ccc(Cn2ccnc2)cc1`, -0.196% (inactive) and 8.1% (inactive). The figure for `Nc1nc(=S)c2ncn([C@@H]3O[C@H](CO)[C@@H](O)[C@H]3O)c2[nH]1` is -79.5% (active); for `COc1cc(Nc2c(C#N)cnc3cc(OCCCN4CCN(C)CC4)c(OC)cc23)c(Cl)cc1Cl` it is -79.2% (active) and -77.5% (active); for `CCN(CC)CCOc1ccc(/C(=C(\Cl)c2ccccc2)c2ccccc2)cc1` it is -69.8% (inactive) and -52.9% (inactive). For `CC/C(=C(/c1ccccc1)c1ccc(OCCN(C)C)cc1)c1ccccc1` the value was -72.4% (active); for `O=C1NC(=O)C(c2cnc3ccccn23)=C1c1cn2c3c(cc(F)cc13)CN(C(=O)N1CCCCC1)CC2`, -84.1% (active).

`CC(=O)NC(Cc1ccccc1)C(=O)O` (stereo not given): the activity change, negative = inhibition is 20.2% (inactive).

Turning to `O=c1cc(-c2ccccc2)oc2cc(O)ccc12`, the activity change, negative = inhibition was 60.2% (inactive). As to `CCCC(=O)Nc1ncnc2c1ncn2C1OC2COP(=O)(O)OC2C1OC(=O)CCC` (stereo not given), the activity change, negative = inhibition is 6.24% (inactive). The figure for `N#C/C(=C\c1ccc(O)c(O)c1)C(N)=O` is 16.2% (inactive) and 6.7% (inactive); for `COc1cc(-c2ccc(=O)[nH]n2)ccc1OC(F)F` it is -98.8% (active) and -89.5% (active). For `CC(=C(CCOP(=O)(O)O)SC(=O)c1ccccc1)N(C=O)Cc1cnc(C)nc1N` the value was -0.0808% (inactive); for `COc1ccc(Cc2cnc(N)nc2N)cc1OC`, 9.87% (inactive); for `C=CC(=O)Nc1cccc(Nc2nc(Nc3ccc(OCCOC)cc3)ncc2F)c1`, -10% (inactive).

For the compound `CS(=O)(=O)Nc1c(O)ccc2c1CCCC2C1=NCCN1` (stereo not given), the activity change, negative = inhibition was 15.3% (inactive) and 0.146% (inactive). The figure for `COc1ccc(NC(=O)c2ccc(-c3ccc(-c4noc(C)n4)cc3C)cc2)cc1N1CCN(C)CC1` is -78.7% (active) and -44.9% (inactive); for `NC(=O)Nc1cc(-c2cccc(F)c2)sc1C(=O)N[C@H]1CCCNC1` it is -74.8% (active) and -87.7% (active); for `Cc1cc(Cn2cnc3c2C[C@@H](C(=O)O)N(C(=O)C(c2ccccc2)c2ccccc2)C3)ccc1N(C)C` it is 25.4% (inactive).
